Test results published in PubChem BioAssay AID431 (Sanford-Burnham Center for Chemical Genomics, 2006).
Among all 63,000 compounds or so, about 1,100 (1.7%) were called active.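 How the source made its calls: active means compounds whose percent cytotoxicity in the single-dose primary screen, scaled between solvent and toxic-drug controls, exceeds 50; inactive means the rest.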 This excerpt belongs to a sample that is enriched for actives. Potency and affinity values are given separately.

Experiment: cytotoxicity in KRAS-transformed pancreatic duct cells, primary screen, cell-based, fluorescence, HTS (AID 431);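 further: 0% = DMSO solvent wells and 100% = doxorubicin-treated wells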
Details: HPDE-C7K KRASV12 cells, Alamar Blue viability, 48 h; at 10 µM; stronger effect = higher value
With `O=C1NCCN1C(=O)C12CC3CC(CC(C3)C1)C2` the cytotoxicity was -2.7% (inactive). In the case of `OCc1ccnc2c(O)cccc12`, the cytotoxicity is reported as 11.7% (inactive). With `O=S(=O)(/C=C/c1ccccc1)n1cnc2ccccc21` the cytotoxicity was 40.1% (inactive). With `Cc1ccc(SC(C)C(=O)NCC(C)C)cc1` (stereo not drawn) the cytotoxicity was 0% (inactive). With `CCn1c2ccccc2c2cc(NC(=O)N3CCOCC3)ccc21` the cytotoxicity was -7.1% (inactive). With `Cn1nnnc1CCOCCc1nnnn1C` the cytotoxicity was 14.6% (inactive). With `O=C(c1noc2c1CCCC2)N1CCN(C(c2ccccc2)c2ccccc2)CC1` the cytotoxicity was 2.5% (inactive). For `Cn1c(=O)c(C(=O)NC2CCCCCCC2)c(O)c2ccccc21`, the cytotoxicity was 13.6% (inactive). For `Cn1c(=O)c2c(SCc3ccccn3)nc(-c3ccccc3)nc2n(C)c1=O`, the cytotoxicity was 6.7% (inactive). With `CCN(CC)c1ccc2cc(-c3nc4ccccc4[nH]3)c(=O)oc2c1` the cytotoxicity was 42.2% (inactive). In the case of `COc1ccccc1OCC(O)Cn1c(Br)nc2c1c(=O)[nH]c(=O)n2C` (stereo not drawn), the cytotoxicity is reported as -3.5% (inactive). With `Cc1cc2c(c(=O)n1CCN(C)C)C(c1ccc(Cl)cc1)C(C#N)=C(N)O2` (stereo not drawn) the cytotoxicity was -10.1% (inactive). For `COc1cc2c(cc1OC)C(c1cc(OC)c(OC)c(OC)c1)NCC2` (stereo not drawn), the cytotoxicity was 7.4% (inactive). In the case of `COc1ccccc1N1CCN(CC(O)COc2c(OC)cccc2OC)CC1` (stereo not drawn), the cytotoxicity is reported as 3.7% (inactive). In the case of `CC(C)(C)c1ccc(C(=O)CCCSC2=C(C#N)C(c3ccco3)C3=C(CCCC3=O)N2)cc1` (stereo not drawn), the cytotoxicity is reported as 18.5% (inactive). In the case of `CCOC(=O)CC(=O)CSc1nc(N)c(C#N)c(-c2ccc(F)cc2)c1C#N`, the cytotoxicity is reported as 16.5% (inactive). For `Cc1ccc(Nc2cc(C)nn2-c2nc(C)cc(=O)[nH]2)cc1`, the cytotoxicity was 101% (active). For `Cc1oc2c(O)c(O)ccc2c(=O)c1-c1cnn(-c2ccccc2)c1`, the cytotoxicity was 0.8% (inactive). In the case of `CC(=O)Nc1ccc(S(=O)(=O)N2CCC(c3nc4ccccc4[nH]3)CC2)cc1`, the cytotoxicity is reported as 10.6% (inactive). For `O=C(Oc1c(Cl)cc(Cl)c2cccnc12)N1CCCCC1`, the cytotoxicity was 10.8% (inactive). In the case of `N#Cc1c(NCCCO)nc(-c2ccccc2)c2c1CCCC2`, the cytotoxicity is reported as 20.2% (inactive). In the case of `COc1ccc(C(=O)O)cc1F`, the cytotoxicity is reported as 2.5% (inactive). In the case of `COC(=O)CC1Oc2ccccc2N(Cc2ccc(C)cc2)C1=O` (stereo not drawn), the cytotoxicity is reported as 1.3% (inactive). In the case of `COc1ccc(CCNC(=O)c2nonc2N)cc1OC`, the cytotoxicity is reported as 0.1% (inactive). In the case of `O=C(Nc1ccc2oc(-c3ccccc3F)nc2c1)c1cncc(Br)c1`, the cytotoxicity is reported as 14.2% (inactive). With `COc1ccc(CCNC(=O)CSc2nc(N)c3c(C)c(C)oc3n2)cc1OC` the cytotoxicity was 4.3% (inactive). For `COc1ccc(-c2cnc(SCC(=O)Nc3ccc4c(c3)OCO4)n2Cc2ccco2)cc1`, the cytotoxicity was 18.8% (inactive). With `Nc1c(Br)cc(Br)c(N2CCCC2=O)c1Br` the cytotoxicity was 0.5% (inactive). In the case of `Cc1ccc(S(=O)(=O)N(CC(=O)NCc2ccncc2)C2CCCCC2)cc1`, the cytotoxicity is reported as 1.7% (inactive). With `O=C(CSc1nnc(SCc2ccc(Cl)cc2)s1)N1CCN(C(=O)c2ccco2)CC1` the cytotoxicity was -15.2% (inactive). For `CCOC(=O)CSc1nc(N)c(C#N)c(-c2ccc(OC)cc2)c1C#N`, the cytotoxicity was -14.8% (inactive). In the case of `COc1cccc(C(O)c2cnc(C(C)C)n2C)c1OC` (stereo not drawn), the cytotoxicity is reported as 10.6% (inactive). For `Cc1sc2ncnc(SCc3ccco3)c2c1C`, the cytotoxicity was -15.5% (inactive). For `Cc1nnc(SCc2cc(=O)[nH]c(Nc3nc(C)c4ccccc4n3)n2)s1`, the cytotoxicity was 3.9% (inactive). With `Cc1nc(-c2ccc3c(c2)OCO3)cs1` the cytotoxicity was -26.4% (inactive). With `O=C(CSc1nnc(COc2ccccc2)o1)NCCc1ccccc1` the cytotoxicity was -27.9% (inactive). For `CC1CCCCN1CC(=O)Nc1sc2c(c1C#N)CCC2` (stereo not drawn), the cytotoxicity was -11.1% (inactive). With `CCN(CC(=O)Nc1ccc2c(c1)OCCO2)Cc1cc(=O)oc2c(C)c(C)ccc12` the cytotoxicity was 9.3% (inactive). For `CCOC(=O)CC(=O)Nc1nnc(CC(C)C)s1`, the cytotoxicity was -10.3% (inactive). For `Cc1nc(SCC(=O)N2CCN(c3ccccc3)CC2)c2oc3ccccc3c2n1`, the cytotoxicity was 54.9% (active). In the case of `Cc1ccc(-c2csc3nc(C)n(-n4cccc4)c(=O)c23)o1`, the cytotoxicity is reported as 0.5% (inactive). For `COC(=O)C(C)NS(=O)(=O)c1ccc(NC(C)=O)cc1` (stereo not drawn), the cytotoxicity was -26.3% (inactive). In the case of `Cc1ccc(C)c(S(=O)(=O)NCc2cccnc2)c1`, the cytotoxicity is reported as 52% (active). In the case of `CC1CCN(CC(O)COc2ccc(F)cc2)CC1` (stereo not drawn), the cytotoxicity is reported as -1.9% (inactive). For `CCN1CCN(c2ccc(NC(=O)c3cccc4ncccc34)cc2)CC1`, the cytotoxicity was -12.5% (inactive). In the case of `Cc1cc(C)n(CC(O)COCc2ccco2)n1` (stereo not drawn), the cytotoxicity is reported as -7.5% (inactive). For `O=C1c2cccnc2C(O)N1Cc1cccs1` (stereo not drawn), the cytotoxicity was -24.1% (inactive). For `CCC(=O)Nc1cc(NC(=O)CSc2ncc(-c3ccc(F)cc3)n2Cc2ccco2)ccc1C`, the cytotoxicity was 3.3% (inactive). In the case of `O=C(CSc1ncc(-c2ccc(F)cc2)n1Cc1ccco1)Nc1ccc2c(c1)OCO2`, the cytotoxicity is reported as 86.3% (active). With `COC(=O)C(NC(C)=O)(Nc1ccc(Br)cc1)C(=O)OC` the cytotoxicity was 53.3% (active). For `O=C1c2ccccc2-c2nccnc21`, the cytotoxicity was -3.8% (inactive). For `COc1cccc(C2/C(=C(/O)c3cnn(-c4ccccc4)c3C)C(=O)C(=O)N2CCN(C)C)c1OC` (stereo not drawn), the cytotoxicity was 11.3% (inactive). For `O=C(CCN1CCc2ccccc2C1)Nc1ccc2c(c1)OCO2`, the cytotoxicity was -0.3% (inactive). For `Cc1cccc2cc3c(N)c(C(=O)N4CCOCC4)sc3nc12`, the cytotoxicity was 68.7% (active). With `COCCN1Cc2c(sc(C)c2C)N(C(=O)c2ccccc2)C1` the cytotoxicity was 5.6% (inactive). With `CC(=O)O[C@]1(C(C)=O)CC[C@H]2[C@@H]3C=C(C)C4=CC(=O)CC[C@]4(C)[C@H]3CC[C@@]21C` the cytotoxicity was -15.6% (inactive). In the case of `CCN(CC(=O)NCc1cccs1)S(=O)(=O)c1cccc(C(C)=O)c1`, the cytotoxicity is reported as -12.5% (inactive). With `CC(Oc1ccc(Cl)cc1)C(=O)Nc1nccs1` (stereo not drawn) the cytotoxicity was -6% (inactive). For `Clc1ccc(-c2nnc3sc(Cc4cccs4)nn23)c(Cl)c1`, the cytotoxicity was -3.4% (inactive). In the case of `O=C(NCc1ccc2c(c1)OCO2)c1cnc2n(c1=O)CCS2`, the cytotoxicity is reported as 11.4% (inactive). With `COc1ccccc1-c1nnc2n1N=C(C)CS2` the cytotoxicity was -13.6% (inactive). For `CCOC(=O)c1c(N)sc(C(=O)N2CCOCC2)c1C`, the cytotoxicity was -10.1% (inactive). In the case of `O=C(O)c1ccccc1C(=O)N1CCN(c2cccc(Cl)c2)CC1`, the cytotoxicity is reported as 0.5% (inactive). For `O=C(Cc1cn2ccsc2n1)NCc1ccccc1`, the cytotoxicity was -14.8% (inactive). In the case of `CCOC(=O)c1sc(NC(=O)CSc2nnnn2-c2ccccc2)nc1C`, the cytotoxicity is reported as 9.6% (inactive). With `CCCn1c(SCC(=O)NC(C)(C)C)nnc1C(C)C` the cytotoxicity was -5.9% (inactive). For `Cc1cc(O)ccc1Nc1nc(-c2sc(N)nc2C)cs1`, the cytotoxicity was 13% (inactive). In the case of `CCN(CC)c1ccc(-c2nn3c(-c4cccnc4)nnc3s2)cc1`, the cytotoxicity is reported as 56.4% (active). With `Cc1nn(-c2ccccc2)c(C)c1C(=O)OCC(=O)Nc1ccc2c(c1)OCO2` the cytotoxicity was -6.3% (inactive). With `COCCNC(=O)c1cc(-c2ccc(Cl)c(Cl)c2)on1` the cytotoxicity was -9.5% (inactive). With `O=C(Nc1ccc(-c2noc(-c3cccs3)n2)cc1)c1cccnc1` the cytotoxicity was 52.5% (active). In the case of `CS(=O)(=O)Nc1cccc2cccnc12`, the cytotoxicity is reported as 14.8% (inactive). For `COCCCNC(=O)CS(=O)(=O)Cc1nc(-c2ccccc2C)oc1C`, the cytotoxicity was -5.9% (inactive). In the case of `O=C(Cn1c(CN2CCCCC2)nc2ccccc2c1=O)NCc1ccco1`, the cytotoxicity is reported as -21.9% (inactive). In the case of `CCCCc1c(C)nc(N)[nH]c1=O`, the cytotoxicity is reported as 1.6% (inactive). With `Cc1noc(C)c1COC(=O)CCCOc1ccc(Cl)cc1Cl` the cytotoxicity was 5.6% (inactive). For `CN(C)CC(C(=O)c1ccccc1)c1ccccc1` (stereo not drawn), the cytotoxicity was 100% (active). For `CCOC(=O)c1[nH]c(C)c(C(=O)c2cc(F)ccc2F)c1C`, the cytotoxicity was 70.6% (active). For `COc1cc2nc(CC(C)C)n(NC(=O)c3ccccc3)c(=O)c2cc1OC`, the cytotoxicity was -0.2% (inactive). With `COc1ccc(NC(=O)c2cc(-c3cc(C)cc(C)c3O)n[nH]2)cc1Cl` the cytotoxicity was 70.7% (active). For `O=C1CCC(=O)N1c1cccc(-c2nc3ccccc3o2)c1`, the cytotoxicity was 1.5% (inactive). In the case of `Cc1ccc(CNC2=NCCCCC2)n1C`, the cytotoxicity is reported as 0.1% (inactive). For `CCc1nnc(NC(=O)c2ccc(S(=O)(=O)N(CCOC)CCOC)cc2)o1`, the cytotoxicity was -0.3% (inactive). With `CC1Cc2cc(C3(O)C(=O)c4ccccc4C3=O)ccc2N1` (stereo not drawn) the cytotoxicity was -0.9% (inactive). In the case of `CC1(C)Cc2c(C#N)c(NCCN3CCOCC3)nc(-c3ccco3)c2CO1`, the cytotoxicity is reported as 8.7% (inactive). For `O=C(Nc1nc2ccccc2n1CCN1CCCCC1)c1ccco1`, the cytotoxicity was -5% (inactive). With `Cc1c(C(=O)OCC(C)C)[nH]c2c1C(=O)CC(c1ccco1)C2` (stereo not drawn) the cytotoxicity was 66.2% (active). For `O=C(CN1CCCCC1)Nc1ccccc1NC(=O)CN1CCCCC1`, the cytotoxicity was -8.2% (inactive). In the case of `O=C(CCNC(=O)Cn1ccc2ccccc2c1=O)NCCCN1CCN(c2ccccc2F)CC1`, the cytotoxicity is reported as -16.9% (inactive). In the case of `COCCOC(=O)C1=C(C)NC2=C(C(=O)CCC2)C1c1ccc(N(C)C)cc1` (stereo not drawn), the cytotoxicity is reported as 3% (inactive). For `CCc1nnc(NC(=O)c2ccc(COc3ccc(C)cc3)o2)s1`, the cytotoxicity was -2.5% (inactive). For `COc1cc(C2C(C#N)=C(C)NC3=C2C(=O)CC(C)(C)C3)cc(OC)c1O` (stereo not drawn), the cytotoxicity was 6.8% (inactive). For `COC(=O)Cc1cc(=O)[nH]c(Nc2nc3ccccc3o2)n1`, the cytotoxicity was 11.4% (inactive). With `COc1ccc(NC(=O)c2cc(-c3ccccc3OC)on2)cc1` the cytotoxicity was 38.7% (inactive). In the case of `C=CCn1c(N)c(C(=O)Nc2ccccc2)c2nc3ccccc3nc21`, the cytotoxicity is reported as 60.6% (active). With `CC(=O)N1CC2(C)CN(C(C)=O)CC(C)(C1)C2O` (stereo not drawn) the cytotoxicity was 1.7% (inactive). With `CCOC(=O)C(C)Oc1cccc2c(=O)n(CC(=O)N3CCN(C(=O)OCC)CC3)ccc12` (stereo not drawn) the cytotoxicity was -16.7% (inactive). For `COc1ccc(OC)c(S(=O)(=O)NCc2cccnc2)c1`, the cytotoxicity was -4.2% (inactive).
